The structures appear in SMILES notation. Compounds without any hit were thinned out: in the full panel of roughly 79,000, 15% have a hit. A number with no mark means an inactive call. Calls of active or inactive are those of the source. Cut-off read from the data, not from the text of the source: active = growth inhibition above about 70%; inactive = the rest.

The nature of assay [1]: NCI Yeast Anticancer Drug Screen. Data for the rad50 strain (AID 155).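 Note: 0% = growth of vehicle-only cultures of the same strain.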 The note with it: S. cerevisiae rad50 strain growth inhibition, active compounds read high. A digest of the protocol: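 Vehicle-treated cultures provide the reference for the growth inhibition reported for compound-exposed, repair-deficient yeast.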
A short description of assay [2]: NCI Yeast Anticancer Drug Screen. Data for the mec2-1 strain (AID 157). The note with it: S. cerevisiae mec2-1 strain, active compounds read high. A digest of the protocol: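 Vehicle-treated cultures served as reference for growth inhibition of compound-exposed mec2-1 yeast.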
Assay [3] can be described thus: NCI Yeast Anticancer Drug Screen. Data for the sgs1 mgt1 strain (AID 161).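 Note: 0% = growth of cultures given vehicle only.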 The note with it: S. cerevisiae sgs1 mgt1 strain, active compounds read high. A digest of the protocol: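 Test agents were incubated with a DNA-repair-mutant yeast strain. Growth was then read and compared against vehicle-treated controls.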
Assay [4] is described as follows: NCI Yeast Anticancer Drug Screen. Data for the cln2 rad14 strain (AID 165).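 Note: 0% = growth equal to vehicle treated cultures.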 The note with it: S. cerevisiae cln2 rad14 strain, active compounds read high. A digest of the protocol: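 Each compound was tested on cln2 rad14 yeast. Inhibition of growth was calculated against vehicle-exposed controls.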
Assay [5] can be described thus: NCI Yeast Anticancer Drug Screen. Data for the bub3 strain (AID 167). Conditions: S. cerevisiae bub3 mutant strain, active compounds read high. A digest of the protocol:
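Mutant yeast screening strain plus compound; vehicle-treated cultures serve as the 0% inhibition reference.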

Assay [6] in a line: NCI Yeast Anticancer Drug Screen. Data for the mlh1 rad18 strain (AID 175). Conditions: S. cerevisiae mlh1 rad18 strain growth inhibition, active compounds read high. A digest of the protocol:
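Vehicle-treated cultures served as the reference for growth inhibition in a yeast strain carrying DNA damage repair alterations exposed to each compound.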

Setting [7] is: at 5.0 µM (retest, dose inferred, filed as 0.5).
Where [8] appears, read: at 50.0 µM (retest, dose inferred, filed as 5.0).

With `CNC(=S)N/N=C(\C=N\NC(=S)NC)c1ccccc1`, the growth inhibition was 7% in assay [1] (setting [7]); 32% in assay [1] (setting [8]); 74.7% (active) in assay [1] (at 50.0 µM); -14% in assay [2] (setting [7]); 35% in assay [2] (setting [8]); 37% in assay [2] (at 50.0 µM). Moreover, the growth inhibition in assay [3] (setting [7]) is 3%; in assay [3] (setting [8]) it was 37%; in assay [3] (at 50.0 µM) it was 82.4% (active); in assay [4] (setting [7]), 9%; in assay [4] (setting [8]), 30%; in assay [4] (at 50.0 µM), 37.8%. Further, the growth inhibition in assay [5] (setting [7]) is -1%; in assay [5] (setting [8]) it was 25%; in assay [5] (at 50.0 µM) it was 59.5%; in assay [6] (setting [7]) it was 0%; in assay [6] (setting [8]), 44%; in assay [6] (at 50.0 µM) it was 66.8%.
On to `CC(=O)Nc1ccc(-c2nnc(SCC(=O)Nc3ccc(Cl)cc3Cl)o2)cc1`, for which the growth inhibition was 1% in assay [1] (setting [7]); 30% in assay [1] (setting [8]); 89.4% (active) in assay [1] (at 50.0 µM); -4% in assay [2] (setting [7]); 10% in assay [2] (setting [8]); 97.4% (active) in assay [2] (at 50.0 µM). The growth inhibition is 2% in assay [3] (setting [7]); 8% in assay [3] (setting [8]); 94.9% (active) in assay [3] (at 50.0 µM); 8% in assay [4] (setting [7]); 29% in assay [4] (setting [8]); 86.4% (active) in assay [4] (at 50.0 µM). In addition, the growth inhibition in assay [5] (setting [7]) was -3%; in assay [5] (setting [8]), 22%; in assay [5] (at 50.0 µM), 97.7% (active); in assay [6] (setting [7]), 7%; in assay [6] (setting [8]) it was 28%; in assay [6] (at 50.0 µM) it was 94.7% (active).
Consider `c1ccc(Cn2nnc(-c3ccccc3)c2-c2ccccc2)cc1`, for which the growth inhibition in assay [1] (setting [7]) is -2%; in assay [1] (setting [8]), 90% (active); in assay [1] (at 50.0 µM) it was 90.6% (active); in assay [2] (setting [7]) it was -12%; in assay [2] (setting [8]) it was 97% (active); in assay [2] (at 50.0 µM), 87.6% (active). Besides, the growth inhibition is -6% in assay [3] (setting [7]); 96% (active) in assay [3] (setting [8]); 85.6% (active) in assay [3] (at 50.0 µM); 6% in assay [4] (setting [7]); 97% (active) in assay [4] (setting [8]); 87.8% (active) in assay [4] (at 50.0 µM). Moreover, the growth inhibition is 17% in assay [5] (setting [7]); 96% (active) in assay [5] (setting [8]); 94% (active) in assay [5] (at 50.0 µM); 14% in assay [6] (setting [7]); 94% (active) in assay [6] (setting [8]); 87.5% (active) in assay [6] (at 50.0 µM).
As for `C(=N\NC1=NCCN1)/c1ccc(-c2cn3cc(/C=N/NC4=NCCN4)ccc3n2)cc1`, the growth inhibition in assay [1] (setting [7]) was 99% (active); in assay [1] (setting [8]), 99% (active); in assay [1] (at 50.0 µM) it was 99.1% (active); in assay [2] (setting [7]), 100% (active); in assay [2] (setting [8]), 99% (active); in assay [2] (at 50.0 µM), 97.8% (active). Besides, the growth inhibition is 99% (active) in assay [3] (setting [7]); 100% (active) in assay [3] (setting [8]); 99.3% (active) in assay [3] (at 50.0 µM); 92% (active) in assay [4] (setting [7]); 98% (active) in assay [4] (setting [8]); 98.1% (active) in assay [4] (at 50.0 µM). In addition, the growth inhibition in assay [5] (setting [7]) is 98% (active); in assay [5] (setting [8]), 99% (active); in assay [5] (at 50.0 µM), 99.3% (active); in assay [6] (setting [7]) it was 99% (active); in assay [6] (setting [8]), 99% (active); in assay [6] (at 50.0 µM), 99.4% (active).
Turning to `COC(=O)c1ccc(NCC2=C(Br)C(=O)C=CC2=O)cc1Cl`, the growth inhibition in assay [1] (setting [7]) is 43%; in assay [1] (setting [8]), 98% (active); in assay [1] (at 50.0 µM), 89.4% (active); in assay [2] (setting [7]), 35%; in assay [2] (setting [8]) it was 98% (active); in assay [2] (at 50.0 µM), 77.6% (active). In addition, the growth inhibition was 35% in assay [3] (setting [7]); 98% (active) in assay [3] (setting [8]); 92.3% (active) in assay [3] (at 50.0 µM); 43% in assay [4] (setting [7]); 98% (active) in assay [4] (setting [8]); 88.8% (active) in assay [4] (at 50.0 µM). Further, the growth inhibition in assay [5] (setting [7]) was 44%; in assay [5] (setting [8]), 98% (active); in assay [5] (at 50.0 µM), 90.8% (active); in assay [6] (setting [7]) it was 37%; in assay [6] (setting [8]) it was 97% (active); in assay [6] (at 50.0 µM), 89.7% (active).
Turning to `c1ccc(-c2ccc(-c3cnc(-c4ccc(-c5ccccc5)cc4)o3)cc2)cc1`, the growth inhibition in assay [1] (setting [7]) is 4%; in assay [1] (setting [8]) it was 30%; in assay [1] (at 50.0 µM), 90.2% (active); in assay [2] (setting [7]), 3%; in assay [2] (setting [8]), 46%; in assay [2] (at 50.0 µM), 53.4%. For the same molecule, the growth inhibition was 1% in assay [3] (setting [7]); 66% in assay [3] (setting [8]); 93% (active) in assay [3] (at 50.0 µM); -1% in assay [4] (setting [7]); 42% in assay [4] (setting [8]); 41.1% in assay [4] (at 50.0 µM). Besides, the growth inhibition in assay [5] (setting [7]) is 8%; in assay [5] (setting [8]), 31%; in assay [5] (at 50.0 µM), 93.2% (active); in assay [6] (setting [7]), -6%; in assay [6] (setting [8]), 64%; in assay [6] (at 50.0 µM), 92.8% (active).
Regarding `S=C(Nc1ccccc1)NC1CCCCCCCCC1`, the growth inhibition is -2% in assay [1] (setting [7]); 29% in assay [1] (setting [8]); 77% (active) in assay [1] (at 50.0 µM); -8% in assay [2] (setting [7]); 42% in assay [2] (setting [8]); 54.9% in assay [2] (at 50.0 µM). Also, the growth inhibition was 5% in assay [3] (setting [7]); 53% in assay [3] (setting [8]); 90.6% (active) in assay [3] (at 50.0 µM); -59% in assay [4] (setting [7]); 71% (active) in assay [4] (setting [8]); 60.7% in assay [4] (at 50.0 µM). For the same molecule, the growth inhibition is -5% in assay [5] (setting [7]); 27% in assay [5] (setting [8]); 30.8% in assay [5] (at 50.0 µM); 0% in assay [6] (setting [7]); 44% in assay [6] (setting [8]); 88.7% (active) in assay [6] (at 50.0 µM).
On to `O=C1OC(=O)c2cccc3cccc1c23`, for which the growth inhibition in assay [1] (setting [7]) was 51%; in assay [1] (setting [8]) it was 99% (active); in assay [1] (at 50.0 µM) it was 98.8% (active); in assay [2] (setting [7]) it was 35%; in assay [2] (setting [8]), 99% (active); in assay [2] (at 50.0 µM), 99.1% (active). The growth inhibition was 19% in assay [3] (setting [7]); 99% (active) in assay [3] (setting [8]); 98.5% (active) in assay [3] (at 50.0 µM); 23% in assay [4] (setting [7]); 99% (active) in assay [4] (setting [8]); 98.5% (active) in assay [4] (at 50.0 µM). Further, the growth inhibition in assay [5] (setting [7]) was 58%; in assay [5] (setting [8]), 99% (active); in assay [5] (at 50.0 µM) it was 99.5% (active); in assay [6] (setting [7]) it was 57%; in assay [6] (setting [8]), 99% (active); in assay [6] (at 50.0 µM) it was 98.4% (active).
On to `C=CCc1cc([N+](=O)[O-])ccc1O`, for which the growth inhibition in assay [1] (setting [7]) was -4%; in assay [1] (setting [8]) it was 80% (active); in assay [1] (at 50.0 µM), 76.5% (active); in assay [2] (setting [7]) it was 1%; in assay [2] (setting [8]), 85% (active); in assay [2] (at 50.0 µM), 92.1% (active). The growth inhibition is -2% in assay [3] (setting [7]); 87% (active) in assay [3] (setting [8]); 94.6% (active) in assay [3] (at 50.0 µM); -3% in assay [4] (setting [7]); 85% (active) in assay [4] (setting [8]); 88.7% (active) in assay [4] (at 50.0 µM). Besides, the growth inhibition was 3% in assay [5] (setting [7]); 85% (active) in assay [5] (setting [8]); 92.3% (active) in assay [5] (at 50.0 µM); -4% in assay [6] (setting [7]); 93% (active) in assay [6] (setting [8]); 90.8% (active) in assay [6] (at 50.0 µM).
As for `CCC(C)C(C(=O)NOC(=O)c1ccccc1)/C(N)=N/OC(=O)c1ccccc1` (stereo not given), the growth inhibition was 89% (active) in assay [1] (setting [7]); 99% (active) in assay [1] (setting [8]); 99.5% (active) in assay [1] (at 50.0 µM); 83% (active) in assay [2] (setting [7]); 100% (active) in assay [2] (setting [8]); 98.3% (active) in assay [2] (at 50.0 µM). Also, the growth inhibition in assay [3] (setting [7]) is 96% (active); in assay [3] (setting [8]), 99% (active); in assay [3] (at 50.0 µM) it was 99.6% (active); in assay [4] (setting [7]), 87% (active); in assay [4] (setting [8]), 99% (active); in assay [4] (at 50.0 µM), 99.5% (active). For the same molecule, the growth inhibition in assay [5] (setting [7]) is 91% (active); in assay [5] (setting [8]), 99% (active); in assay [5] (at 50.0 µM), 99.4% (active); in assay [6] (setting [7]), 97% (active); in assay [6] (setting [8]), 99% (active); in assay [6] (at 50.0 µM), 98.9% (active).

The record behind these values is PubChem BioAssay (NCI).
